# Measurements published in PubChem BioAssay AID602333 (Sanford-Burnham Center for Chemical Genomics, 2012).
# Hit rate of the full screen: of about 1,900 compounds, about 240 (13%) were called active.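 The calls were made as follows: active = mean inhibition at least 40% at 20 µM, or signal 3 deviations below plate average, so some actives read negative; inactive = the rest.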 The list is a sample of the results.
# Target: Prothrombin (Bos taurus) (UniProt P00735)
# Test: bovine thrombin protease inhibition, confirmation, counter-screen for Rpn11 inhibitor project, biochemical, fluorescence polarization, single concentration (AID 602333);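 also: plate controls were thrombin with DMSO for no effect and buffer wells lacking thrombin for full effect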
# Details: bovine thrombin cleavage of Ub4-pepOG, at 20 µM, active compounds read high
# Prothrombin (Bos taurus), sequence (P00735 whole entry, looked up): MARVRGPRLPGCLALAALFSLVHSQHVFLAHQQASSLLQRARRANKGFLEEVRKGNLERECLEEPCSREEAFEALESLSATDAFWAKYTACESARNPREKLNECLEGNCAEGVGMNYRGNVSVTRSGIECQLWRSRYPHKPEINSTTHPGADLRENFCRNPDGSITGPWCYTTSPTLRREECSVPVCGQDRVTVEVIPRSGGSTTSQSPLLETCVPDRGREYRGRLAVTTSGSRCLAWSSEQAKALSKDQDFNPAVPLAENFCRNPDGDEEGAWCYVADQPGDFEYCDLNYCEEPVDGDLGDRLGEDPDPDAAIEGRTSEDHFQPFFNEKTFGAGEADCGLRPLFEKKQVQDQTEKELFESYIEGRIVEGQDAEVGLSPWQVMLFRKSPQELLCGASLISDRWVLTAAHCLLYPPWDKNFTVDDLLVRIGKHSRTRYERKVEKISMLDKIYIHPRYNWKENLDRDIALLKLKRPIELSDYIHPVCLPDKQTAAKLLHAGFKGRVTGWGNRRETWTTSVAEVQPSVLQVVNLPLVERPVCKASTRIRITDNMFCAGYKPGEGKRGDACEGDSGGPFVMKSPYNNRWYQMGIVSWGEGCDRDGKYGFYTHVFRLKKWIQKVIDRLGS
row,SMILES,inhibition
1,CCOc1cc(/C=C2\SC(N3CCCCC3)=NC2=O)ccc1O,21% (inactive)
2,O=C(OCc1cc2ccccc2[nH]c1=O)c1cccnc1,-12.2% (inactive)
3,Cc1ccc(N=Cc2c(O)cc(C)oc2=O)c(C)c1,8.99% (inactive)
4,O=C(COc1cccc(F)c1)Oc1ccc(C(=O)c2ccccc2)cc1,-6.51% (inactive)
5,COc1cc(/C=C2/SC(=S)N(Cc3ccccc3)C2=O)cc(OC)c1O,30.8% (inactive)
6,CSC1=N/C(=C\C=C\c2cccs2)C(=O)S1,3.5% (inactive)
7,CCN1CCN(c2cc3nc(C)n(Cc4ccccc4)c(=O)c3cc2NC(=O)c2ccccc2F)CC1,-5.14% (inactive)
8,COc1ccc(Cl)cc1NC(=O)CCS(=O)(=O)c1ccc(Br)cc1,-12.6% (inactive)
9,Cc1sc2nc(COC(=O)C(NC(=O)c3ccc(Cl)cc3Cl)C(C)C)[nH]c(=O)c2c1C (stereo not given),13.5% (inactive)
10,C=CC[n+]1c(-c2ccc(C)cc2)csc1NNC(=O)Nc1ccccc1,4.61% (inactive)
11,Oc1c(CN2CCCC2)cc(COCc2ccccc2)c2cccnc12,-28.1% (inactive)
12,CCN1CCCC1CNC(=O)c1cc2c(=O)n(C)c3ccccc3c2n1C (stereo not given),-4.94% (inactive)
13,CC1CCN(c2ccc3c(c2)S(=O)(=O)c2cc(C(=O)O)ccc2C3=O)CC1,18.1% (inactive)
14,COc1cccc(-c2nn(-c3ccccc3)cc2/C=C(\C#N)C(=O)NCCCn2ccnc2)c1,3.86% (inactive)
15,COC1=C/C(=C/c2c(N)n3nc(CC(=O)N4CCOCC4)sc3nc2=O)C=CC1=O,36% (inactive)
16,Cc1c(N=Nc2ccc(N(C)C)cc2)c(=O)n(-c2ccccc2)n1C,37.7% (inactive)
17,CS(=O)(=O)c1ccc2c(c1)SC1=NC(=O)/C(=C/c3ccco3)C(=N)N12,26% (inactive)
18,N#Cc1ccc(C(=O)Nc2cccc3cccnc23)c(F)c1,-28.1% (inactive)
19,COc1cccc(/C=C(/CC(=O)Nc2ccc(N3CCOCC3)cc2)c2nc3ccccc3s2)c1,7.25% (inactive)
20,COc1ccc(-n2c(SCC(=O)Nc3sc4c(c3C#N)CCCC4)nnc2-c2ccc(O)cc2)cc1,-8.59% (inactive)
21,CCC(C)Cn1c(O)cc2nn(-c3nc4ccccc4s3)c(=O)c-2c1C (stereo not given),3.33% (inactive)
22,CC(C)CC1C(=O)N(Cc2cn(Cc3ccco3)nn2)CCS(=O)(=O)N1Cc1ccc(-c2ccc(Cl)c(Cl)c2)cc1 (stereo not given),-6.74% (inactive)
23,Cc1ccc(Nc2ccccc2N)cc1,15.5% (inactive)
24,CC(=O)/C(=N\Nc1ccc(Cl)cc1Cl)Sc1cccc2cccnc12,1.24% (inactive)
25,Cc1cc(OCC(=O)Nc2nccs2)c2c(C)c(C)c(=O)oc2c1,-9.45% (inactive)
26,Cc1nc2ccccc2nc(=O)c1NNc1ccc([N+](=O)[O-])cc1,28.5% (inactive)
27,Cc1cc(/C=N/Nc2ccc([N+](=O)[O-])cn2)c(C)n1-c1cccc(C(=O)O)c1,-0.18% (inactive)

row,SMILES,inhibition
1,CCc1ccc(NC(=O)CS(=O)CC(=O)NCCCc2ccccc2)cc1 (stereo not given),5.42% (inactive)
2,COc1ccc(CC(=O)Nc2ccc(-c3nnc(-c4ccc(C)cc4)o3)cc2)cc1,-14.6% (inactive)
3,O=C1NC(=O)C2C1C(c1ccc([N+](=O)[O-])cc1)=NN2Cc1ccccc1 (stereo not given),15.8% (inactive)
4,Cc1nc2ccccc2n1C(=O)N1CCOCC1,-8.33% (inactive)
5,CN=c1scc(-c2cc(OC)ccc2OC)n1/N=C/c1c(C)[nH]c2ccccc12,30% (inactive)
6,Cc1cccc(OCc2nnc(SCc3nc4cc(C(F)(F)F)ccc4c(=O)[nH]3)o2)c1,42.8% (active)
7,CCCCCCCCCCOC(=O)Cn1c(COc2cccc(OC)c2)[n+](C)c2ccccc21,-11.8% (inactive)
8,Cc1nc2ccc(C(=O)N3CCSCC3)cc2s1,-9.73% (inactive)
9,O=C(CCS(=O)(=O)c1cccc2nonc12)NCCc1ccccc1Cl,-6.4% (inactive)
10,CCOc1ccc(NC(=O)c2ccc(NC(=O)COC(=O)c3ccc(NC(=O)CC#N)cc3)cc2)cc1,-22.9% (inactive)
11,CCc1ccc(-c2cc(C(=O)NCc3ccco3)c3ccccc3n2)s1,33.8% (inactive)
12,Cc1ccc(Nc2nc(Cl)c(C=O)s2)cc1,47% (active)
13,COc1ccc(NC(=O)Cn2c(-c3ccc(OC)cc3)cn(-c3ccc(C)cc3)c2=O)cc1,29.3% (inactive)
14,Cc1oc2c(C)c3oc(=O)c(CC(=O)N[C@@H](CC(C)C)C(=O)N[C@@H](Cc4ccccc4)C(=O)O)c(C)c3cc2c1C,29.3% (inactive)
15,O=C(Nc1ccc(-c2nnc(-c3ccccc3)o2)cc1)c1ccc(Br)o1,-5.94% (inactive)
16,CC(C)(C)NC(=O)CSC(=Nc1ccccc1F)NC#N,4.77% (inactive)
17,O=C(O)c1ccc(NN=CC2=C(N3CCOCC3)/C(=C/c3ccccc3)CC2)cc1,46.5% (active)
18,CCOc1cc(/C=C2\SC(N3CCCC(C)C3)=NC2=O)ccc1O (stereo not given),10% (inactive)
19,CC(C)Oc1ccc(/C=C(\NC(=O)/C=C/c2ccco2)C(=O)NCCc2nc3ccccc3[nH]2)cc1,21% (inactive)
20,Oc1ccc(/C=N/Nc2nc(-c3ccccc3F)nc3ccccc23)c(O)c1,5.18% (inactive)
21,Cc1ccc2cc(C#N)c(NCCNC(=S)NCCCN3CCOCC3)nc2c1,-7.45% (inactive)
22,C=CCn1c(SCC(=O)NCc2ccccc2)nnc1-c1cc(Br)ccc1O,-3.07% (inactive)
23,C=CCn1c(=S)[nH]c2scc(-c3ccco3)c2c1=O,-8.62% (inactive)
24,CN(C)CCOC1c2ccccc2-c2ccccc21,-14% (inactive)
25,CCOc1ccc(-n2c(O)c(/C=N/Nc3nnc(C)c(=O)[nH]3)c3ccccc3c2=O)cc1,-1.67% (inactive)
26,Cc1c(NC(=O)CSc2cccc3cccnc23)c(=O)n(-c2ccccc2)n1C,-11.3% (inactive)
27,Cc1ccc(NC(=O)c2c(NC(=O)CCC(=O)O)sc3c2CCCCC3)cc1,-10.8% (inactive)

row,SMILES,inhibition
1,CCC/C=C(\CCC)C(NC(=O)Cc1ccccc1)c1ccc(C(=O)OC)cc1 (stereo not given),-11.1% (inactive)
2,C=CC1=C(C(=O)O)N2C(=O)[C@@H](NC(=O)/C(=N/OCC(=O)O)c3csc(N)n3)[C@H]2SC1,-49.6% (inactive)
3,CC(=O)Nc1ccccc1Sc1ccc2c3c(cccc13)C(=O)N(c1ccc(C)cc1)C2=O,4.95% (inactive)
4,CCNCc1cc2cc(C)ccc2[nH]c1=O,7.4% (inactive)
5,Cc1ccc(NC(=O)CN2CCc3ccccc3C2)cc1,-14.3% (inactive)
6,N#Cc1c(-c2cccs2)nc(SCC(=O)c2ccc(Br)cc2)[nH]c1=O,15.6% (inactive)
7,CCCOc1ccc(Cn2c(O)cc(=O)[nH]c2=O)cc1,7.31% (inactive)
8,COC(=O)c1ccc(OCC(=O)NC(C)(C)C)cc1,-4.55% (inactive)
9,CCCCCCSc1ccc([C@@H]2[C@H]3C(=O)N(CC)C(=O)[C@H]3[C@]3(C(=O)OC)CCCCN23)cc1,60.5% (active)
10,CCOC(=O)N1CCC(NC(=O)C(NS(=O)(=O)c2ccc3c(c2)CCN3C(=O)CC)C(C)C)CC1 (stereo not given),1.81% (inactive)
11,O=C(CSc1nc2ccccc2c(=O)[nH]1)Nc1nc(-c2ccc(Br)cc2)cs1,-3.66% (inactive)
12,CCCS(=O)(=O)N1CCCC(C(=O)NCc2ccco2)C1 (stereo not given),-12.9% (inactive)
13,COc1ccc(CNC(=O)c2nnn(CC(=O)Nc3cc(C)cc(C)c3)c2N)cc1,-6.95% (inactive)
14,CCOc1ccc(-n2c(O)c(/C=N/c3ccnn3Cc3ccncc3)c3ccccc3c2=O)cc1,82.5% (active)
15,Nc1nonc1-n1nnc(C(=O)N/N=C/c2cc(Br)ccc2O)c1CSC1=NCCS1,2.28% (inactive)
16,NC(N)=N/N=C/c1ccc(OCc2ccc(Cl)cc2Cl)cc1,-36.6% (inactive)
17,CC(C)Cn1c(CCC(=O)O)ccc1-c1cccs1,-22.2% (inactive)
18,Cc1cc(/C=C2/SC(=O)N(CC(=O)N3CCCC3)C2=O)ccc1N1CCOCC1,23.9% (inactive)
19,CCN(CC)C(=O)CSc1nc2ccccc2n1CC(=O)N1CCN(c2ccccc2OC)CC1,-2.4% (inactive)
20,O=C(CSc1cccc2cccnc12)N/N=C/c1cccnc1,-13.1% (inactive)
21,CC(=O)c1sc(N/N=C/c2ccc(C(C)C)cc2)nc1C,-6.77% (inactive)
22,COc1ccc2[nH]c(=O)c(-c3noc(-c4ccc(F)cc4)n3)cc2c1,2.93% (inactive)
23,Cc1ccc(-c2nnc(-c3ccc(NC(=O)c4cccs4)cc3)o2)cc1,-6.56% (inactive)
24,COc1cccc(NC(=O)C(C)Oc2ccccc2)c1 (stereo not given),-2.75% (inactive)
25,CN(C)c1ccc(-n2cccc2/C=C2/SC(=Nc3ccc(F)cc3)NC2=O)cc1,-29.3% (inactive)
26,C/C(=N/Nc1nc(-c2ccccc2)c(CC(=O)O)s1)c1ccccc1,11.8% (inactive)
